Most compounds without a hit are left out; they make up all but 11% or so of the library.
JMJD2A Tudor: blocks the human JMJD2A Tudor domain; O75164; AlphaScreen JMJD2A-Tudor / H3K4me3 peptide binding; Potency, µM (titrated, usually from 114 µM), inactives show top-dose activity change, negative = inhibition, usual class: inhibitors; 390,000 compounds, 4.4% hits; note: potency is the fitted concentration of half-maximal effect; % is set by controls: 0 for no effect and ±100 for the full control effect; nearly all actives have a fitted effect of over 50% in size
HP1b binding inh: inhibitors of HP1-beta chromodomain binding to methylated histone tails. AlphaScreen HP1-beta / biotin-H3K9me3 peptide binding. Potency, µM (titrated, usually from 114 µM), for the others: top-dose activity change, negative = inhibition, usual class: inhibitors. P83916. 390,000 compounds, 0.56% hits; note: potency is the fitted concentration of half-maximal effect; nearly all actives have a fitted effect of over 70% in size
Target sequence (P83916 whole entry, looked up): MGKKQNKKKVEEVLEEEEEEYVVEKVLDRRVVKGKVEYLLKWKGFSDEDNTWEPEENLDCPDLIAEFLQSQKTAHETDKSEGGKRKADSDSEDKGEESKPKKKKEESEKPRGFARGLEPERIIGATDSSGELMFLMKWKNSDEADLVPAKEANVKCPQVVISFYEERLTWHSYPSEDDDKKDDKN
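Compound inhibition of the preformed complex between 50 nM HP1-beta and 50 nM biotinylated H3K9me3 peptide was read by AlphaScreen. Buffer was PBS pH 7.4 with 0.01% Tween-20. Incubations ran 30 min at room temperature, with 10 ug/mL donor/acceptor beads.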
PI5P4K alpha inh: blocks human PI5P4K alpha kinase activity. PI5P4Kalpha enzyme, ADP-Glo luminescence, 60 min; stronger effect = lower value. P48426. 330,000 compounds, 1.2% hits. max response, %; active = max response of -50% or lower; inconclusive = between -30% and -50%; inactive = -30% or higher; note: value at the top dose of about 77 µM; % is set by controls: 0 for no effect and ±100 for the full control effect
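qHTS, 1536-well: enzyme/substrate mix, compound by pin tool, 5 microM ATP final; RT 60 min; ADP-Glo reagents 1 (45 min) then 2 (30 min); luminescence.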
G9a block: G9a (human) methyltransferase inhibition | 350,000 compounds, 8.8% hits | Q96KQ7 | AID 504332 | G9a H3K9 monomethylation, AlphaScreen, 2 h | Potency, µM (series often up to 102 µM), for the others: at the top dose activity, negative = inhibition, most hits filed as inhibitors; note: potency is the fitted concentration of half-maximal effect; % is set by controls: 0 for no effect and ±100 for the full control effect; nearly all actives have a fitted effect of over 75% in size
Target sequence (Q96KQ7 913-1193 limits assumed): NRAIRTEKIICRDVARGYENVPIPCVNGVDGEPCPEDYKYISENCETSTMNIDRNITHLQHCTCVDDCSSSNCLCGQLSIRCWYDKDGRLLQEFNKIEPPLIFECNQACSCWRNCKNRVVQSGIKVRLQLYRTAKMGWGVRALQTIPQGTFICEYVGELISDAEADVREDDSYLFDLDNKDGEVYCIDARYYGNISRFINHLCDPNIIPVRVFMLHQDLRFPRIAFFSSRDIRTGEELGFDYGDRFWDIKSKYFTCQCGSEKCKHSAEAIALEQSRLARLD
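Methyltransferase reactions run at room temperature for 2 h (20 nM enzyme, 500 nM biotin-H3K9 peptide, 20 uM SAM) after a 15 min compound preincubation; product detected by AlphaScreen beads and anti-H3K9me1 antibody.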
L3MBTL1 block: L3MBTL1 (human) inhibition | AID 485360 | 230,000 compounds, 0.66% hits | Potency, µM (titrated, usually from 57.1 µM), for the others: at the highest dose activity, negative = inhibition, hits mostly inhibitors | Q9Y468 | AlphaScreen L3MBTL1–H3K9me1 peptide binding; note: potency is the fitted concentration of half-maximal effect; % is set by controls: 0 for no effect and ±100 for the full control effect; nearly all actives have a fitted effect of over 60% in size
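Read-out is AlphaScreen signal from streptavidin donor and nickel chelate acceptor beads (10 ug/mL final each) bridging L3MBTL1 (50 nM) and biotinylated K9-monomethylated H3(1-15) peptide (75 nM), after 30 min compound exposure at room temperature.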
BAZ2B inh: blocks human BAZ2B. Q9UIF8. AlphaScreen BAZ2B-H3K14Ac peptide displacement. Potency, µM (highest dose often 114 µM), without a hit: at the highest dose activity change, negative = inhibition, hits mostly inhibitors. 360,000 compounds, 4.4% hits; note: potency is the fitted concentration of half-maximal effect; % is set by controls: 0 for no effect and ±100 for the full control effect; nearly all actives have a fitted effect of over 60% in size
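AlphaScreen displacement of biotin-H3(5-23)K14Ac peptide (50 nM final) from BAZ2B (50 nM final) in PBS pH 7.4, 0.01% Tween-20; complex preformed 30 min RT, then compounds (top 110 uM) 30 min RT, beads 20 min dark.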
Numbers without * were called inactive; ? = inconclusive; · = no result given; [ ] = remark or other dose. Unless noted, calls come from the whole dose curve; as a rule, active = well fitted inhibition curve with a large enough effect; inconclusive = small, poorly fitted or top-dose-only effect; inactive = no such curve, though single readings can be large or run the other way.

SMILES | JMJD2A Tudor | HP1b binding inh | PI5P4K alpha inh | G9a block | L3MBTL1 block | BAZ2B inh
COC(=O)CCC/C=C1/SCC(NC(=O)c2ccccc2)C1=O (configuration not stated) | -35.0% | -18.0% | -26.8 | 44.7µM* | · | ?
NS(=O)(=O)Nc1ccccc1Br | -12.4% | 15.0% | · | · | · | ·
CCSc1cnc(-c2ccccc2)n1CC | -31.3% | 8.7% | · | 50.1µM* | -2.0% | ?
O=[N+]([O-])c1cc(S(=O)(=O)N2CCCC2)ccc1N/N=C1/CCCc2ccccc21 | ? | ? | 2.0 | 4.47µM* | -23.7% | 3.55µM*
COC(=O)C1=C(C)N(Cc2ccc(C)cc2)C(=O)/C1=C\c1ccc(O)c(OC)c1 | 25.1µM* | 22.4µM* | 1.1 | 18.7%[2.33 µM] | -20.2% | 50.1µM*
CC(c1ccccc1)n1c(-c2ccc(C(C)(C)C)cc2)n[nH]c1=S (configuration not stated) | ? | 12.7% | -1.1 | 31.6µM* | -3.0% | ?
Cc1ccsc1/C=N/N1CCN(C2c3ccccc3-c3ccccc32)CC1 | ? | -30.9% | 10.0 | 32.6%[0.501 µM] | -7.0% | ?
COC(=O)CN(c1ccc(OC)cc1OC)S(=O)(=O)c1ccccc1[N+](=O)[O-] | -17.6% | 8.8% | -0.3 | 11.2µM* | 3.0% | -17.3%
CC(=O)N[C@H](Cc1c[nH]c2ccccc12)C(N)=O | · | · | · | -0.8%[2.33 µM] | · | ·
O=C1CC(c2ccccc2)CC(=O)C1CS(=O)(=O)c1ccccc1 (configuration not stated) | -20.1% | 44.8% | ? | 3.16µM* | · | -32.2%
Cn1c(CNc2nc(-c3ccccc3)cs2)nnc1SCC(=O)OC1CCCCC1 | -15.0%[57.1 µM] | ? | 1.0 | ? | 7.9% | ?
Cc1ccc(NC(=O)c2cc3nc(-c4ccc5c(c4)OCO5)cc(C(F)(F)F)n3n2)cc1Cl | 2.2% | 33.7% | · | 8.1%[59 µM] | · | -14.6%
COc1ccc(/C=C2\SC(=S)N(NS(=O)(=O)c3ccc(C)cc3)C2=O)c(OC)c1 | 56.2µM* | -19.1%[57 µM] | -75.5* | -45.6% | · | ?
CCN(CC)c1ccc(/C=C(\C#N)c2nc(-c3cccs3)c(NC(C)=O)s2)cc1 | · | · | · | 10µM* | ? | 20µM*
Cc1ccc(Nc2n[nH]c(=S)s2)c(C)c1 | · | · | -87.6* | · | · | ·
Cn1c(-c2sccc2OCc2ccccc2)n[nH]c1=S | 3.16µM* | ? | -10.0 | 2.82µM* | -0.7% | 56.2µM*
CC1CCc2c(sc3nnn(Cc4ccc(F)cc4)c(=O)c23)C1 (configuration not stated) | 44.3% | 47.2% | · | 72.4%[59 µM] | · | 50.9%
CCOC(=O)c1c(C)n(C)c2ccc(O)c(CN3CCN(C)CC3)c12 | -21.5% | -4.4% | · | ? | -5.2% | ·
Cc1ccc(S(=O)(=O)Nc2ccc(-n3cnnn3)cc2)c(C)c1 | 3.2% | 31.2% | -1.7 | -6.6%[2.33 µM] | 1.6% | 5.5%
CCC1CCCCN1C(=O)CCCOc1ccccc1 (configuration not stated) | 14.1µM* | 7.4% | ? | 11.2% | · | 0.4%
Clc1ccc(-c2nnn3c2nc(NC2CCCCC2)c2ccccc23)cc1 | 33.4% | 88.5% | · | 16.9%[59 µM] | · | 31.8%
CCOC(=O)Nc1sc(=S)n(C)c1C | -8.6% | -7.2% | · | 12.6µM* | -0.4% | 8.8%
O=C(Cc1ccc(Cl)cc1)NNC(=S)NC(=O)c1cccs1 | -22.7% | 2.4% | 0.9 | 35.5µM* | 0.0% | -12.5%
O=C(/C=C/c1ccncc1)c1cc(Cl)ccc1O | 35.5µM* | ? | -22.3 | 22.4µM* | -24.5% | 44.7µM*
COc1ccccc1/C=C/C=N/N1CCN(c2ccccn2)CC1 | ? | ? | -5.8 | 22.6%[0.501 µM] | -7.9% | 50.1µM*
SMILES | JMJD2A Tudor | HP1b binding inh | PI5P4K alpha inh | G9a block | L3MBTL1 block | BAZ2B inh
COc1cc(CNc2ccc(N3CCN(C(C)=O)CC3)cc2)ccc1OCc1ccccc1 | 44.7µM* | 44.7µM* | 0.8 | 28.2µM* | -29.5% | 39.8µM*
Cc1oc2c(cc(NS(=O)(=O)c3ccc(Cl)cc3)c3ccccc32)c1C(=O)OCc1ccccc1 | -29.4% | 0.0% | · | -29.4%[59 µM] | · | -13.8%
Cc1ccc(S(=O)(=O)N2CCCC(C)C2)cc1 (configuration not stated) | 23.8% | 57.7% | 2.9 | 69.1% | 0.2% | 3.6%
CCOC(=O)c1c(C)oc2cc(Cl)c(O)c(CN(C)C)c12 | ? | -20.3% | 1.7 | 10.6%[59 µM] | -10.3% | -17.4%
COc1ccccc1N1CCN(C(=O)c2cc3c(=O)n(Cc4cccnc4)ccc3nc2C)CC1 | -20.3% | -8.3% | · | 10.0%[59 µM] | · | -12.8%
CC(=O)N1CCC(=NNc2nc3ccccc3[nH]2)CC1 | 25.1µM* | ? | -3.1 | 44.7µM* | · | 28.2µM*
COc1ccc2c(C)c(CCC(=O)NCCc3ccc(OC)c(OC)c3)c(=O)oc2c1 | -29.2% | 13.5% | · | -0.2%[59 µM] | · | -11.5%
COCc1cc(C)nc(N2CCN(Cc3ccccc3)CC2)c1C#N | 7.4% | 22.7% | 2.1 | 50.1µM* | · | 33.6%
CCN1CCN(c2ccc(S(=O)(=O)N3CCCCC3)cc2NC(=O)c2sccc2C)CC1 | -29.0% | 9.1% | 6.4 | 2.24µM* | -9.9% | ?
O=c1c2ccccc2sn1-c1ccc(S(=O)(=O)N2CCCCC2)cc1 | 8.91µM* | ? | · | · | · | ·
CCCCCC(=O)Nc1cc(S(=O)(=O)N2CCCCC2)ccc1N1CCCCC1 | -2.1% | 3.9% | 0.9 | · | · | ·
Nn1c(=O)c2ccccc2n2c(SCc3ccccc3)nnc12 | -1.7% | 20.7% | 7.6 | 14.3%[59 µM] | -2.4% | 7.7%
C/C(=N\Nc1ccc(F)cc1F)c1cccs1 | · | · | · | 25.1µM* | 22.5% | 27.5%
CC1(c2ccccc2)CC(C)(C)N(C(=O)c2ccccc2Cl)c2ccccc21 (configuration not stated) | -5.2% | 18.4% | · | -7.3%[59 µM] | · | -6.1%
CCN1CCN(c2ccc(S(=O)(=O)N3CCCCC3)cc2NC(=O)c2ccc(C)c(C)c2)CC1 | ? | 1.9% | 8.3 | · | · | ·
CCc1ccc(-c2nc(CN3CCC(C(=O)NCc4ccc(F)cc4)CC3)c(C)o2)cc1 | ? | 24.7% | -25.7 | 20.5%[59 µM] | 15.6% | 1.7%
CCOc1ccc(CCNC(=O)Cn2c(-c3cccs3)cc3ccccc32)cc1 | -9.6% | 23.7% | · | 11.6%[59 µM] | · | 3.2%
